Compound activity (PubChem)
This excerpt belongs to a sample that is enriched for hits.
IDE exosite FP – exo-site inhibitors of human IDE, primary screen, biochemical, fluorescence anisotropy, probe displacement; Insulin-degrading enzyme (Homo sapiens), P14735; purified IDE, FL-6b probe fluorescence polarization; active compounds read low; z-score at 20 µM; 17,000 tested, 6.3% active; AID 1259349, 2017;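 active = z-score of -3 or lower, meaning strong loss of probe binding signal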;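 note: His-tagged human IDE residues 42-1019 made in E. coli with 30 nM FL-6b probe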
* = called active by the depositor; ! = not confirmed by another sample.

SMILES	IDE exosite FP
C/C=C/c1ccc([C@H]2[C@@H](CO)N(C(=O)COC)[C@H]2CNC(=O)CC)cc1	1.33
CC(C)CC#Cc1ccc([C@H]2[C@@H](CO)N3CCCCN(C(=O)NC4CCCC4)C[C@@H]23)cc1	-0.55
CC(C)NC(=O)N1CCCCN2[C@H](CO)[C@H](c3ccc(C#Cc4ccccc4)cc3)[C@@H]2C1	-9.76*
CCN(C[C@@H]1[C@@H](c2ccc(-c3cccnc3)cc2)[C@@H](CO)N1C(C)=O)C(C)=O	-0.363
CCC(=O)NC[C@@H]1[C@H](c2ccccc2)[C@H](CO)N1C(=O)C1CC1	1.87
CCC(=O)N1CC(=O)N2[C@@H](CO)[C@@H](c3ccc(-c4ccc(C#N)cc4)cc3)[C@@H]2C1	-0.381
COc1cccc(-c2ccc([C@H]3[C@@H](CO)N4C(=O)CN(C(=O)C5CCCCC5)C[C@@H]34)cc2)c1	-6.28*
CCCC#Cc1ccc([C@H]2[C@H]3CN(S(=O)(=O)c4ccccc4C)CC(=O)N3[C@H]2CO)cc1	-0.734
CCCNC(=O)N1CC2(CCN(S(=O)(=O)CC)CC2)c2c([nH]c3cc(OC)ccc23)[C@@H]1CO	-1.89
CC(=O)N1CCCCN2[C@@H](CO)[C@@H](c3ccc(-c4cccc(C)c4)cc3)[C@@H]2C1	-2.41
OC[C@@H]1[C@H](c2ccc(-c3ccc(F)cc3)cc2)[C@@H]2CN(Cc3cccnc3)CCCCN12	1.44
CCCNC(=O)N1[C@@H](CO)[C@@H](c2ccccc2)C12CN(CCC(F)(F)F)C2	-0.475
CN(C)C(=O)c1cccc(-c2ccc(C3[C@@H]4CN(Cc5nccs5)C[C@H]3N4)cc2)c1 (stereo not given in full)	-3.25*!
COc1ccc2c3c([nH]c2c1)[C@@H](CO)N(CC1CC1)CC31CCN(C(=O)Nc2cccc(F)c2)CC1	-0.917
COc1ccc(C#Cc2ccc([C@@H]3[C@@H](CO)N4CCCCN(C(=O)Nc5ccccc5)C[C@@H]34)cc2)cc1	2.07
CCC(=O)N1CCCCN2[C@H](C1)[C@@H](c1ccc(C#Cc3cccnc3)cc1)[C@@H]2CO	-2.37
O=C(c1ccc(F)cc1)N1CC(=O)N2[C@@H](CO)[C@@H](c3ccc(-c4ccccc4F)cc3)[C@@H]2C1	-0.778
O=C(NCC[C@H]1CC[C@@H](NS(=O)(=O)c2ccc(F)cc2)[C@@H](CO)O1)c1ccc2c(c1)OCO2	1.2
CCCC#Cc1ccc([C@H]2[C@H](CO)N3C(=O)CN(C(=O)NC4CCCC4)C[C@@H]23)cc1	-2.97
O=C1CN(Cc2ccccc2)C[C@H]2[C@H](c3ccc(Br)cc3)[C@H](CO)N12	2.73
CC(=O)N1CC(=O)N2[C@H](C1)[C@@H](c1ccc(-c3cccc(C(=O)N(C)C)c3)cc1)[C@@H]2CO	1.91
Cn1cnc(S(=O)(=O)N2CCCCN3[C@@H](CO)[C@@H](c4ccc(-c5ccc(F)cc5)cc4)[C@@H]3C2)c1	-2.12
COc1ccc(C#Cc2ccc([C@@H]3[C@@H](CO)N4CCCCN(C)C[C@@H]34)cc2)cc1	0.0789
C/C=C/c1ccc([C@H]2[C@@H](CO)N(C(=O)CN(C)C)[C@H]2CN(C)C(C)=O)cc1	2.96
C/C=C/c1ccccc1[C@@H]1[C@@H](C#N)N(C(C)=O)[C@@H]1CO	-1.31
SMILES	IDE exosite FP
O=S(=O)(c1ccccc1F)N1CCCCN2[C@H](C1)[C@H](c1ccc(-c3cncnc3)cc1)[C@@H]2CO	1.1
C[C@H](CO)N1C[C@H](C)[C@@H](CN(C)C(=O)Nc2ccccc2)OCCCC[C@H](C)Oc2ccc(NC(=O)Nc3ccccc3)cc2C1=O	0.278
Cc1ccccc1-c1ccc([C@@H]2[C@H](CO)N3CCCCN(C(=O)NC4CCCC4)C[C@@H]23)cc1	-19*
CC(=O)NC[C@H]1[C@H](c2ccccc2)[C@@H](CO)N1C(=O)Cc1ccncc1	1.62
O=C(Nc1ccc(F)cc1)N1CCCCN2[C@H](C1)[C@H](c1ccc(C3=CCCCC3)cc1)[C@@H]2CO	0.603
COc1ccc(-c2ccc(C3[C@H]4CNC[C@@H]3N4CC3CCOCC3)cc2)cc1 (stereo not given in full)	2.13
CN(C)C(=O)c1ccc(-c2ccc(C3[C@@H]4CNC[C@H]3N4)cc2)cc1 (stereo not given in full)	1.84
COc1cccc(-c2ccc([C@@H]3[C@H]4CN(S(=O)(=O)c5cn(C)cn5)CCCCN4[C@H]3CO)cc2)c1	-5.54*
COc1ccccc1NC(=O)N1CCCCN2[C@H](CO)[C@@H](c3ccc(C#Cc4ccccc4)cc3)[C@@H]2C1	3.84
CN1c2ccc(Br)cc2[C@H]2[C@H](CCN2C(=O)c2ccc(F)cc2)[C@H]1CO	-0.364
CCCC(=O)Nc1ccc2c(c1)C(=O)N(C)[C@@H]1CC[C@@H](CC(=O)NCc3cccc(F)c3)O[C@@H]1CO2	-0.591
N#C[C@@H]1[C@@H](c2ccc(-c3ccccc3)cc2)[C@@H](CO)N1C(=O)Cc1ccncc1	-3.97*
C[C@H](CO)N1C[C@H](C)[C@H](CN(C)C(=O)c2cnccn2)Oc2cc(C#CCC3CCCC3)ccc2S1(=O)=O	0.173
COCC(=O)N1CCCCN2[C@H](CO)[C@@H](c3ccc(-c4cccc(C)c4)cc3)[C@H]2C1	-0.661
O=C(c1ccncc1)N1CC(=O)N2[C@H](CO)[C@@H](c3ccc(-c4ccccc4F)cc3)[C@H]2C1	0.355
O=C(NC1CCCC1)N1CCCCN2[C@H](CO)[C@@H](c3ccc(-c4ccncc4)cc3)[C@H]2C1	4.72
COc1cccc(C#Cc2ccc([C@@H]3[C@@H](C#N)N(C(=O)C4CCC4)[C@H]3CO)cc2)c1	1.54
O=C(C[C@@H]1CC[C@H](NC(=O)C2CC2)[C@@H](CO)O1)Nc1ccccc1	0.511
O=C(CC1CC1)N1CC(=O)N2[C@H](C1)[C@@H](c1ccc(C#Cc3ccccc3)cc1)[C@@H]2CO	-8.5*
COc1ccccc1NC(=O)N1CCCCN2[C@@H](CO)[C@H](c3ccc(C#Cc4ccccc4)cc3)[C@@H]2C1	-2.52
COC(=O)C[C@@H]1CC[C@H]2[C@@H](COC[C@@H](O)CN2S(=O)(=O)c2ccccc2OC)O1	-0.419
O=C(c1ccncc1)N1C[C@@H]2[C@H](c3ccccc31)[C@H](CO)N2C(=O)CN1CCOCC1	0.754
O=C(C[C@H]1CC[C@@H]2NC[C@@H](O)COC[C@H]2O1)NCCc1ccncc1	0.364
O=C(Nc1cc(F)ccc1F)N1CCCCN2[C@H](CO)[C@H](c3ccc(-c4cncnc4)cc3)[C@H]2C1	0.908
COc1ccccc1-c1ccc(C2[C@H]3CNC[C@@H]2N3C(=O)Nc2ccccc2F)cc1 (stereo not given in full)	-10.7*
CC(=O)N1CCCCN2[C@@H](CO)[C@@H](c3ccc(-c4ccncc4)cc3)[C@@H]2C1	4.42
COc1cccc(C#Cc2ccc([C@@H]3[C@H]4CN(C(=O)Cc5cccnc5)CC(=O)N4[C@H]3CO)cc2)c1	-5*
COc1cccc(-c2ccc([C@H]3[C@@H](CO)N4CCCCN(C(=O)NC(C)C)C[C@@H]34)cc2)c1	-5.79*
O=C(c1cccnc1)N1CC(=O)N2[C@H](CO)[C@H](c3ccc(-c4ccc(F)cc4)cc3)[C@@H]2C1	0.282
C/C=C/c1ccc([C@H]2[C@@H](CO)N(C(=O)Cc3ccccn3)[C@H]2C#N)cc1	0.458
